Reference: the supplement of paper PMC12582362
Counter-ions that a name gives are not always drawn. The campaign covered roughly 1,500 compounds. About 30 (2%) showed activity. This is one part of a sample in which actives are shown more often than they occur.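 How the source made its calls: active = robust z-score below -2; a few such results were not called.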

test system: optoTopBP1 Flp-In 293 T-REx (HEK293) cells; test: light-induced TopBP1 condensate (nuclear foci) count, plate-normalised robust z-score vs non-control wells; higher = more TopBP1 condensates (negative = condensation inhibitor), active = hit call of the paper; details: 10 µM; incubation time 2 h

SMILES	light-induced TopBP1 condensate (z-score)
CC(C)c1nc(CN(C)C(=O)N[C@H](C(=O)N[C@@H](Cc2ccccc2)C[C@H](O)[C@H](Cc2ccccc2)NC(=O)OCc2cncs2)C(C)C)cs1 [Ritonavir]	-1.47 (inactive)
Cc1c(Cl)cccc1Nc1ncccc1C(=O)O [Clonixin Lysinate]	0.77 (inactive)
C[N+](C)(C)C[C@H](O)CC(=O)[O-] [Levocarnitine]	0.0352 (inactive)
CN(C)CCOC1=Cc2ccccc2Sc2ccc(Cl)cc21 [Zotepine]	0.612 (inactive)
CC(C)c1ccc2oc3nc(N)c(C(=O)O)cc3c(=O)c2c1 [Amlexanox]	-0.968 (inactive)
CC[C@@]1(O)C(=O)OCc2c1cc1n(c2=O)Cc2cc3c(CN(C)C)c(O)ccc3nc2-1 [Topotecan]	-2.31 (active)
CNCC[C@@H](Oc1cccc2ccccc12)c1cccs1 [(R)-Duloxetine hydrochloride]	-1.75 (inactive)
CC(COc1ccccc1)NN (stereo not drawn) [Phenoxypropazine dihydrochloride]	0.724 (inactive)
Clc1ccc(C(Cn2ccnc2)OCc2c(Cl)cccc2Cl)c(Cl)c1 (stereo not drawn) [Isoconazole]	0.803 (inactive)
Cn1nnc2c(C(N)=O)ncn2c1=O [Temozolomide]	-0.835 (inactive)
COc1cc([S+](C)[O-])ccc1-c1nc2cccnc2[nH]1 (stereo not drawn) [Sulmazole]	1.19 (inactive)
CCC1(c2ccccc2)NC(=O)N(C)C1=O (stereo not drawn) [Mephenytoin]	0.477 (inactive)
COc1cc(C(=O)NCc2ccc(OCCN(C)C)cc2)cc(OC)c1OC [Trimethobenzamide hydrochloride]	-0.218 (inactive)
CNCCCC1c2ccccc2C=Cc2ccccc21 [Protriptyline hydrochloride]	-2.86 (active)
Nc1c2ccccc2nc2ccccc12 [Aminacrine]	-2.02 (inactive)
CC(=O)Oc1cccc2c1C(=O)c1c(OC(C)=O)cc(C(=O)O)cc1C2=O [Diacerein]	-1.09 (inactive)
CC(N)C12CC3CC(CC(C3)C1)C2 (stereo not drawn) [Rimantadine Hydrochloride]	-0.685 (inactive)
NC[C@@H]1O[C@@H](O[C@H]2[C@H](O)[C@@H](O[C@H]3O[C@H](CO)[C@@H](O)[C@H](N)[C@H]3O)[C@H](N)C[C@@H]2N)[C@@H](O)[C@H](O)[C@H]1O [Kanamycin A sulfate]	0.0568 (inactive)
CCCC(=O)N1CCCN(c2nc(N)c3cc(OC)c(OC)cc3n2)CC1 [Bunazosin hydrochloride]	0.537 (inactive)
NC(=O)c1ncn([C@@H]2O[C@H](CO)[C@@H](O)[C@H]2O)c1O [Mizoribine]	-0.419 (inactive)
Cc1ncc([N+](=O)[O-])n1CC(C)O (stereo not drawn) [Secnidazole]	0.994 (inactive)

SMILES	light-induced TopBP1 condensate (z-score)
CC(=O)O[C@@]12CO[C@@H]1C[C@H](O)[C@@]1(C)C(=O)[C@H](O)C3=C(C)[C@@H](OC(=O)[C@H](O)[C@@H](NC(=O)OC(C)(C)C)c4ccccc4)C[C@@](O)([C@@H](OC(=O)c4ccccc4)[C@H]21)C3(C)C [Docetaxel]	-1.72 (inactive)
CNC(=O)c1c(I)c(C(=O)NCC(=O)Nc2c(I)c(C(=O)O)c(I)c(C(=O)NCCO)c2I)c(I)c(N(C)C(C)=O)c1I [Ioxaglic acid]	1.43 (inactive)
O=C(O)c1ccccc1Nc1cc(Cl)ccc1C(=O)O [Lobenzarit disodium]	0.707 (inactive)
CCOc1ccccc1OCCN[C@H](C)Cc1ccc(OC)c(S(N)(=O)=O)c1 [(R)-Tamsulosin hydrochloride]	0.258 (inactive)
C=C1C[C@H]2[C@@H]3C=C(C)C4=CC(=O)CC[C@]4(C)[C@H]3CC[C@]2(C)[C@@]1(OC(C)=O)C(C)=O [Melengestrol acetate]	-0.246 (inactive)
C=C(NC(=O)C(=C)NC(=O)c1csc(C2=N[C@@H]3c4csc(n4)[C@H]4NC(=O)c5csc(n5)[C@H]([C@](C)(O)[C@@H](C)O)NC(=O)[C@H]5CSC(=N5)/C(=C/C)NC(=O)[C@H]([C@@H](C)O)NC(=O)c5csc(n5)[C@]3(CC2)NC(=O)[C@H](C)NC(=O)C(=C)NC(=O)[C@H](C)NC(=O)[C@H]([C@@H](C)CC)N[C@@H]2C=Cc3c([C@H](C)O)cc(nc3[C@H]2O)C(=O)O[C@@H]4C)n1)C(N)=O [Thiostrepton]	-3.34 (active)
O=C1c2cccc(O)c2C(=O)c2c(O)cccc21 [1,8-Dihydroxyanthraquinone]	-2.97 (active)
Nc1ccn([C@@H]2O[C@H](CO)[C@@H](O)C2(F)F)c(=O)n1 [Gemcitabine]	-2.33 (active)
COc1ccccc1Oc1c(NS(=O)(=O)c2ccc(C(C)(C)C)cc2)nc(-c2ncccn2)nc1OCCO [Bosentan]	0.343 (inactive)
Nc1ccn([C@@H]2O[C@H](CO)[C@@H](O)[C@@H]2O)c(=O)n1 [Cytarabine]	-1.9 (inactive)
CCCCCOC(=O)Nc1nc(=O)n([C@@H]2O[C@H](C)[C@@H](O)[C@H]2O)cc1F [Capecitabine]	0.43 (inactive)
CO[C@@]12[C@H](COC(N)=O)C3=C(C(=O)C(C)=C(N)C3=O)N1C[C@@H]1N[C@@H]12 [Mitomycin C]	-0.867 (inactive)
CCOc1ccccc1C(N)=O [Ethenzamide]	-0.0402 (inactive)
CC(C)=CCOc1ccc(/C=C/C(=O)c2ccc(OCC=C(C)C)cc2OCC(=O)O)cc1 [Sofalcone]	0.373 (inactive)
CCc1ccc(C(=O)C(C)CN2CCCCC2)cc1 (stereo not drawn) [Eperisone HCl]	1.18 (inactive)
CC(C)=CCC1C(=O)N(c2ccccc2)N(c2ccccc2)C1=O [Feprazone]	1.11 (inactive)
CCOc1ccc2c(c1)C(C)=CC(C)(C)N2 [Ethoxyquin]	0.549 (inactive)
NCCCC(O)(P(=O)(O)O)P(=O)(O)O [Alendronate sodium]	-0.706 (inactive)
CC(=O)[C@@]1(O)CC[C@H]2[C@@H]3C[C@H](C)C4=CC(=O)C=C[C@]4(C)[C@@]3(F)[C@@H](O)C[C@@]21C [Fluorometholone]	-0.232 (inactive)
CN[C@@H]1[C@H](O)[C@H](NC)[C@H]2O[C@@]3(O)C(=O)C[C@@H](C)O[C@H]3O[C@@H]2[C@H]1O [Spectinomycin dihydrochloride]	0.546 (inactive)
N[C@H](Cc1ccccc1)C(=O)O [D-phenylalanine]	-1.1 (inactive)

SMILES	light-induced TopBP1 condensate (z-score)
CC(=O)Nc1c(I)c(NC(C)=O)c(I)c(C(=O)O)c1I [Diatrizoic acid dihydrate]	-0.965 (inactive)
NC[C@H]1O[C@H](O[C@H]2[C@H](O)[C@@H](O[C@H]3O[C@H](CO)[C@@H](O)[C@H](N)[C@H]3O)[C@H](N)C[C@@H]2N)[C@H](N)C[C@@H]1O [Tobramycin]	-0.114 (inactive)
C=CCOc1ccc(CC(=O)O)cc1Cl [Alclofenac]	0.0679 (inactive)
CO[C@H]1/C=C/O[C@@]2(C)Oc3c(C)c(O)c4c(c3C2=O)C2=NC3(CCN(CC(C)C)CC3)NC2=C(NC(=O)/C(C)=C\C=C\[C@H](C)[C@H](O)[C@@H](C)[C@@H](O)[C@@H](C)[C@H](OC(C)=O)[C@@H]1C)C4=O [Rifabutin]	-0.0256 (inactive)
CC(C)NCC(O)COc1cccc2[nH]c3ccccc3c12 (stereo not drawn) [Carazolol]	-1.07 (inactive)
CC(=O)OC[C@H]1O[C@@H]([S-])[C@H](OC(C)=O)[C@@H](OC(C)=O)[C@@H]1OC(C)=O.CCP(CC)CC.[Au+] [Auranofin]	-4.74 (active)
COC(=O)Nc1nc2cc([S+]([O-])c3ccccc3)ccc2[nH]1 (stereo not drawn) [Oxfendazol]	0.733 (inactive)
COc1ccc(C2C(=O)c3ccccc3C2=O)cc1 [Anisindione]	0.789 (inactive)
Oc1c(I)cc(Cl)c2cccnc12 [Clioquinol]	-0.446 (inactive)
N#Cc1cc(NC(=O)C(=O)O)c(Cl)c(NC(=O)C(=O)O)c1 [Lodoxamide]	0.686 (inactive)
Cn1c(=O)c2c(ncn2CCO)n(C)c1=O [Etofylline]	0.502 (inactive)
CN(C)c1ccc2nc3ccc(=[N+](C)C)cc-3sc2c1 [Methylene blue]	-8.05 (active)
O=C1OCCN1/N=C/c1ccc([N+](=O)[O-])o1 [Furazolidone]	-0.718 (inactive)
CCN(CCO)CCCC(C)Nc1ccnc2cc(Cl)ccc12 (stereo not drawn) [Hydroxychloroquine sulfate]	-1.68 (inactive)
CO/N=C(\C(=O)N[C@@H]1C(=O)N2C(C(=O)OC(C)OC(C)=O)=C(COC(N)=O)CS[C@H]12)c1ccco1 (stereo partly drawn) [Cefuroxime axetil]	-0.531 (inactive)
CCCCc1ccc2[nH]c(NC(=O)OC)nc2c1 [Parbendazole]	-0.867 (inactive)
O=C1c2c(O)cccc2Cc2cccc(O)c21 [Anthralin]	-0.589 (inactive)
C[C@H](NCc1ccc(OCc2cccc(F)c2)cc1)C(N)=O [Safinamide]	-0.127 (inactive)
OCCN1CCN(CCCN2c3ccccc3C=Cc3ccccc32)CC1 [Opipramol dihydrochloride]	-0.102 (inactive)
CC[C@H]1OC(=O)[C@H](C)[C@@H](O[C@H]2C[C@@](C)(OC)[C@@H](O)[C@H](C)O2)[C@H](C)[C@@H](O[C@@H]2O[C@H](C)C[C@H](N(C)C)[C@H]2O)[C@](C)(O)C[C@@H](C)C(=O)[C@H](C)[C@@H](O)[C@]1(C)O [Erythromycin]	-0.359 (inactive)
O=C(c1cc(O)c(O)c(O)c1)c1ccc(O)c(O)c1O [Exifone]	0.683 (inactive)
